Sampled rows, rich in hits. Any-hit rate of the full collection: about 3.5%.
MITF inh: MITF inhibitors, primary screen, biochemical, AlphaScreen, human. Microphthalmia-associated transcription factor (Homo sapiens), O75030. AlphaScreen MITF homodimerization, bead proximity signal. inhibition, % at 2.6 µM. 650,000 compounds, 0.91% hits; in the data active = inhibition above about 50%
Target sequence (O75030 whole entry, looked up): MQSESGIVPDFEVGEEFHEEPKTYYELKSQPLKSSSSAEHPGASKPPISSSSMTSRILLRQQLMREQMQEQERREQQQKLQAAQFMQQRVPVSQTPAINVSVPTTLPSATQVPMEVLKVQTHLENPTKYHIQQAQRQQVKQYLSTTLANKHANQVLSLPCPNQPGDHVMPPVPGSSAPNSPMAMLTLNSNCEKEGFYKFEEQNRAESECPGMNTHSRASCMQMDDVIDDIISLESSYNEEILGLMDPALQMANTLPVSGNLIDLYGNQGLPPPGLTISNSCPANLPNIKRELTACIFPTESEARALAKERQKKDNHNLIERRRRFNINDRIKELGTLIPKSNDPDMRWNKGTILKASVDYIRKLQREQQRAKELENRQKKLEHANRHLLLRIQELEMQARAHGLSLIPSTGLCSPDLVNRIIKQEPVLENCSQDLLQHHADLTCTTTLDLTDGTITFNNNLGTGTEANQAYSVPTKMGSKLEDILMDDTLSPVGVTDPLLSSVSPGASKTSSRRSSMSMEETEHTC
TEAD-YAP inh: TEAD-YAP interaction inhibition, primary screen, TEAD-YAP interaction inhibitor project, luminescence, HEK-TIYL cells. TEAD-Gal4/YAP UAS-luciferase luminescence. inhibition, % at 9.12 µM. 640,000 compounds, 1.4% hits. AID 1259422, 2018; in the data active = inhibition above about 32%
FBW7 act: FBW7 E3 ligase activators, primary screen, biochemical, AlphaScreen, human; AlphaScreen FBW7–phospho-cyclin E peptide binding, activator screen; normalized activity (activation), % at 26.1 µM; 650,000 compounds, 0.13% hits; F-box/WD repeat-containing protein 7 (Homo sapiens), Q969H0; in the data active = normalized activity above about 1.9%;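 note: purified mutant Fbw7 with reduced substrate affinity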
GPR151 ag: activators of human GPR151, primary screen, cell-based, PathHunter beta-arrestin, luminescence; PathHunter beta-arrestin GPR151 cells; 650,000 compounds, 1% hits; activation, % at 11.2 µM; in the data active = activation above about 4.9%
GPR151 conf act: GPR151 activators, triplicate retest, confirmation, cell-based, PathHunter beta-arrestin, luminescence. shares compounds with GPR151 ag. 6,700 tested, under 10 active. activation, % at 11.2 µM. GPR151 PathHunter beta-arrestin cells, 90 min; % of EA-reagent control over plate median;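 active = mean percent activation across replicates above the confirmation screen cutoff of 4.91%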
GPR119 ag: GPR119 activators in beta-arrestin cells, counter-screen for GPR151 activator project, cell-based, PathHunter beta-arrestin, luminescence, triplicate. 6,700 compounds, 0.3% hits. 90 min; 0 = compound-well median, 100 = enzyme-acceptor control. shares compounds with GPR151 ag. activation, % at 11.2 µM;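 active = mean percent activation in the counterscreen above 29.09%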;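 note: counterscreen on off-target GPR119 to flag nonselective hits from the GPR151 activator screen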
Hits are given with their value; - = inactive; . = no result given.

SMILES	MITF inh	TEAD-YAP inh	FBW7 act	GPR151 ag	GPR151 conf act	GPR119 ag
COc1ccc(-c2noc(C(C)c3ccc([N+](=O)[O-])cc3)n2)cc1 (stereo not given)	-	-	-	5.1	-	-
Cc1ccc(C)c(N2CCN(C(=O)CCc3nc(-c4ccccc4F)no3)CC2)c1	-	-	-	5.5	-	-
COc1ccc(-c2nc(NCCN(C(C)C)C(C)C)nc(OC)n2)cn1	-	-	-	6.1	-	-
COc1ccc(NC(=O)c2ccc(N3CC4CC(C3)c3cccc(=O)n3C4)c(NC(=O)c3cccs3)c2)cc1OC (stereo not given)	-	-	-	-	.	.
CSc1nc2sc3c(c2c(=O)n1-c1ccccc1)CCN(C)C3	-	-	-	-	.	.
CN(C(=O)c1ccccc1F)c1nc(-c2ccccc2)cs1	-	-	-	-	.	.
CCC1=NN2C(=N)/C(=C/c3cccc(OCCOc4ccccc4C)c3)C(=O)N=C2S1	-	-	-	-	.	.
CCOc1ccccc1NC(=O)c1ccoc1C	-	-	-	5.9	-	-
O=C1c2ccccc2C(=O)N1CCN1CCCC2(C1)Nc1ccccc1-n1cccc12 (stereo not given)	-	-	-	-	.	.
OC(CN1C2=NCCCN2c2ccccc21)c1ccc2c(c1)OCO2 (stereo not given)	-	-	-	-	.	.
COc1ccccc1-c1csc(NC(=O)/C=C/c2ccccc2)n1	-	-	-	-	.	.
Cc1cc([N+](=O)[O-])ccc1N1C(=O)C2CC=C(Cl)CC2C1=O (stereo not given)	-	-	-	5.6	-	-
CCOc1ccc(CN2CCC(N3CCN(Cc4ccccc4)CC3)CC2)cc1	-	-	-	-	.	.
CC[n+]1c(/C=C2\Sc3ccc(-c4ccccc4)cc3N2CCO)ccc2cc(OC)ccc21	-	91	-	14	-	-
COc1ccc(CCNc2cc(-c3ccc(N4CCN(C)CC4)cc3)ncn2)cc1	-	-	-	6.9	-	-
Cc1ccnc(NC(c2cc(C)ccc2O)c2ccc3cccnc3c2O)c1 (stereo not given)	-	-	-	-	.	.
CC1CCCN(C2CCN(S(=O)(=O)c3ccc4c(c3)OCCO4)CC2)C1 (stereo not given)	-	-	-	-	.	.
COc1cccc(NC(=O)CN(C2=NC3CS(=O)(=O)CC3S2)c2ccccc2F)c1 (stereo not given)	-	-	-	5.0	-	-
Cc1nccn1-c1ccc(NC(=O)C2CCCN(Cc3ccsc3)C2)cc1 (stereo not given)	-	-	-	-	.	.
CN(C)S(=O)(=O)c1ccc(NC(=O)/C=C/c2ccco2)cc1	-	-	-	8.3	-	-
N#C/C(=C\c1ccc(-c2ccccc2C(=O)O)o1)C(=O)Nc1ccccc1	-	-	-	8.2	-	-
CCOc1ccc(NC(=O)COC)cc1	-	-	-	5.4	-	-
COc1ccc(CC2(CCC(=O)NCc3cnn(C)c3C)CCC(=O)N2)c(F)c1 (stereo not given)	-	-	-	5.1	-	-
COc1ccc(/C=C/C(=O)Nc2nc3ccccc3n2C)cc1	-	-	-	-	.	.
CCOc1cc(/C=C(/C#N)C(=O)NCc2ccccc2)ccc1OC	-	-	-	-	.	.
SMILES	MITF inh	TEAD-YAP inh	FBW7 act	GPR151 ag	GPR151 conf act	GPR119 ag
O=C(NCc1ccc(F)cc1)c1ccc2nc(-c3cccs3)c(-c3cccs3)nc2c1	-	-	-	4.9	-	-
CC1(C)C(=O)OC(c2ccccc2)C2(CCCC2)C1=O (stereo not given)	-	-	-	6.0	-	-
Cc1cc(C)n(CC(C)N2CCC(n3nccc3NC(=O)CCCc3ccccc3)CC2)n1 (stereo not given)	-	-	-	7.2	-	-
Cc1ccc(-c2cc(C(=O)Nc3nc4ccc(Br)cc4s3)c3ccccc3n2)s1	-	-	-	-	.	.
CC(/C=C/c1ccc(N(C)C)cc1)=C\C(=O)O	-	-	-	-	.	.
CC(=O)Nc1cccc(-c2cnc3ccc(NC4CCOCC4)nn23)c1	-	-	-	4.9	-	-
COc1ccc(NC(=O)Nc2ccc(F)cc2F)c([N+](=O)[O-])c1	-	-	-	5.0	-	-
O=C1N(Cc2cccnc2)C[C@@H]2C[C@@H](c3cccn3-c3ncccn3)N3CCC[C@@]123	-	-	-	19.7	-	-
Clc1ccc(Cn2ncc3c(NCCN4CCOCC4)ncnc32)cc1	-	-	-	6.7	-	-
COc1cccc(/C=N/NC(=O)COc2ccccc2)c1O	-	-	-	-	.	.
COc1ccccc1NC(=O)NCc1nc(N)n(C(=O)Nc2ccccc2OC)n1	-	-	-	5.2	-	-
COc1cc(CO)cc(Cl)c1OCc1ccccc1C#N	-	-	-	6.7	-	-
CCCCC[C@@H](O)/C=C/[C@H]1C(=O)C[C@H](O)[C@@H]1C/C=C\CCCC(=O)O	-	.	.	-	.	.
COc1ccc(/C=C(/NC(=O)c2ccc(C)cc2)C(=O)O)c(OC)c1	-	-	-	5.3	-	-
N=c1sccn1CC(=O)c1cccs1	-	-	-	-	.	.
Cc1[nH]n2c(=O)cc(Cc3ccccc3)nc2c1C#N	-	-	-	-	.	.
Cc1ccc(/C=C(/C#N)c2ccc([N+](=O)[O-])cc2)o1	-	-	-	-	.	.
CC1CN(c2nc3c(c(=O)[nH]2)CCN(Cc2c(O)ccc4ccccc24)C3)CC(C)O1 (stereo not given)	-	-	-	5.2	-	-
Cc1c(NC(=O)CCSc2ccc(Cl)cc2)c(=O)n(-c2ccccc2)n1C	-	-	-	5.2	-	-
Nn1c(SCC(=O)Nc2cccc(F)c2)nnc1-c1ccc(Cl)cc1	-	-	-	6.2	-	-
CCn1c(SCC(=O)Nc2cc(OC)cc(OC)c2)nnc1-c1cccs1	-	-	-	5.5	-	-
CC(C)n1cc([C@@H]2C[C@H]3CN(C4CCCC4)C(=O)[C@]34CCCN24)cn1	-	-	-	-	.	.
Cc1cccc(Cl)c1OCCCCn1ccnc1	-	-	-	-	.	.
CCN1/C(=C/C(=C(C#N)C#N)C(F)(F)F)C=Cc2ccccc21	-	-	-	-	.	.
CCOc1c(Cl)cc(CNCC(C)C)cc1OC	-	-	-	6.2	-	-
COc1cccc(N2CC(C(=O)N3CCN(CCn4nc(C)cc4C)CC3)CC2=O)c1 (stereo not given)	-	-	-	8.1	-	-
COc1ccc(-c2nc(NCc3ccccc3)c3ncn(-c4ccsc4)c3n2)cc1	-	-	-	-	.	.
